In the supplement of paper PMC8728848:
This excerpt belongs to a sample that is enriched for the strongest signals.

Key:
Experiment in all cases: glycan array binding signal (z-score within array); higher = stronger binding
Conditions in all cases: glycan notation: IUPAC condensed, linker removed
[1] = molecular target: Fuc(a1-2)Gal(b1-3)GlcNAc(b1-2)Man(a1-3)[Fuc(a1-2)Gal(b1-3)GlcNAc(b1-2)Man(a1-6)]Man(b1-4)GlcNAc(b1-4)[Fuc(a1-6)]GlcNAc
Method in brief: (§1)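 Arrays were curated from the Consortium for Functional Glycomics database, 3228 in total, and kept only where the protein sequence was available. Binding is expressed as a within-array Z-score. This score was averaged across arrays of the same protein sequence at different concentrations or buffers and across linkers, and negative values can be read as non-binding.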

[2] = molecular target: Fuc(a1-2)Gal(b1-4)GlcNAc(b1-3)Gal(b1-4)GlcNAc(b1-2)Man(a1-3)[Fuc(a1-2)Gal(b1-4)GlcNAc(b1-3)Gal(b1-4)GlcNAc(b1-2)Man(a1-6)]Man(b1-4)GlcNAc(b1-4)GlcNAc
Method in brief: as §1

[3] = molecular target: Fuc(a1-2)[Gal(a1-3)]Gal(b1-3)GlcNAc(b1-6)GalNAc
Method in brief: as §1

[4] = molecular target: Fuc(a1-2)[Gal(a1-3)]Gal(b1-4)GlcNAc(b1-6)GalNAc
Method in brief: as §1

[5] = molecular target: Fuc(a1-2)[GalNAc(a1-3)]Gal(b1-4)GlcNAc(b1-2)Man
Method in brief: as §1

[6] = molecular target: Fuc(a1-2)[GalNAc(a1-3)]Gal(b1-4)GlcNAc(b1-6)GalNAc
Method in brief: as §1

[7] = molecular target: Fuc(a1-2)[GalNAc(b1-3)]Gal
Method in brief: as §1

[8] = molecular target: Gal(a1-3)Gal
Method in brief: as §1

[9] = molecular target: Gal(a1-3)Gal(b1-4)GlcNAc(b1-6)GalNAc
Method in brief: as §1

[10] = molecular target: Gal(a1-3)Gal(b1-4)[Fuc(a1-3)]GlcNAc(b1-2)Man(a1-3)[Gal(a1-3)Gal(b1-4)[Fuc(a1-3)]GlcNAc(b1-2)Man(a1-6)]Man(b1-4)GlcNAc(b1-4)GlcNAc
Method in brief: as §1

[11] = molecular target: Gal(a1-3)GalNAc
Method in brief: as §1

[12] = molecular target: Gal(a1-3)[Gal(a1-4)]Gal(b1-4)GlcNAc
Method in brief: as §1

[13] = molecular target: Gal(a1-4)Gal(b1-4)Glc
Method in brief: as §1

[14] = molecular target: Gal(b1-3)GlcNAc(b1-2)Man(a1-3)[Gal(b1-3)GlcNAc(b1-2)Man(a1-6)]Man(b1-4)GlcNAc(b1-4)[Fuc(a1-6)]GlcNAc
Method in brief: as §1

[15] = molecular target: Gal(b1-3)GlcNAc(b1-6)Gal(b1-4)GlcNAc
Method in brief: as §1

[16] = molecular target: Gal(b1-3)GlcNAc(b1-6)GalNAc
Method in brief: as §1

[17] = molecular target: Gal(b1-3)[Fuc(a1-4)]GlcNAc(b1-3)Gal(b1-3)[Fuc(a1-4)]GlcNAc
Method in brief: as §1

[18] = molecular target: Gal(b1-3)[Neu5Ac(a2-6)]GlcNAc(b1-4)Gal(b1-4)Glc
Method in brief: as §1

[19] = molecular target: Gal(b1-4)GlcNAc(b1-2)Man(a1-3)[Gal(b1-4)GlcNAc(b1-2)Man(a1-6)][Gal(b1-4)GlcNAc(b1-4)]Man(b1-4)GlcNAc(b1-4)[Fuc(a1-6)]GlcNAc
Method in brief: as §1

[20] = molecular target: Gal(b1-4)GlcNAc(b1-3)Gal(b1-4)GlcNAc(b1-2)[Gal(b1-4)GlcNAc(b1-3)Gal(b1-4)GlcNAc(b1-6)]Man(a1-6)[Gal(b1-4)GlcNAc(b1-3)Gal(b1-4)GlcNAc(b1-2)Man(a1-3)]Man(b1-4)GlcNAc(b1-4)[Fuc(a1-6)]GlcNAc
Method in brief: as §1

[21] = molecular target: Gal(b1-4)GlcNAc(b1-3)Gal(b1-4)GlcNAc(b1-3)Gal(b1-4)GlcNAc(b1-2)[Gal(b1-4)GlcNAc(b1-3)Gal(b1-4)GlcNAc(b1-3)Gal(b1-4)GlcNAc(b1-6)]Man(a1-6)[Gal(b1-4)GlcNAc(b1-3)Gal(b1-4)GlcNAc(b1-3)Gal(b1-4)GlcNAc(b1-2)Man(a1-3)]Man(b1-4)GlcNAc(b1-4)[Fuc(a1-6)]GlcNAc
Method in brief: as §1

[22] = molecular target: Gal(b1-4)GlcNAc(b1-3)Gal(b1-4)GlcNAc(b1-3)Gal(b1-4)GlcNAc(b1-3)Gal(b1-4)GlcNAc(b1-2)[Gal(b1-4)GlcNAc(b1-3)Gal(b1-4)GlcNAc(b1-3)Gal(b1-4)GlcNAc(b1-3)Gal(b1-4)GlcNAc(b1-6)]Man(a1-6)[Gal(b1-4)GlcNAc(b1-3)Gal(b1-4)GlcNAc(b1-3)Gal(b1-4)GlcNAc(b1-3)Gal(b1-4)GlcNAc(b1-2)Man(a1-3)]Man(b1-4)GlcNAc(b1-4)[Fuc(a1-6)]GlcNAc
Method in brief: as §1

[23] = molecular target: Gal(b1-4)GlcNAc(b1-3)Gal(b1-4)GlcNAc(b1-3)Gal(b1-4)GlcNAc(b1-3)Gal(b1-4)GlcNAc(b1-3)Gal(b1-4)GlcNAc(b1-3)Gal(b1-4)GlcNAc(b1-2)Man(a1-3)[Gal(b1-4)GlcNAc(b1-3)Gal(b1-4)GlcNAc(b1-3)Gal(b1-4)GlcNAc(b1-3)Gal(b1-4)GlcNAc(b1-3)Gal(b1-4)GlcNAc(b1-3)Gal(b1-4)GlcNAc(b1-2)Man(a1-6)]Man(b1-4)GlcNAc(b1-4)GlcNAc
Method in brief: as §1

[24] = molecular target: Gal(b1-4)GlcNAc(b1-6)[Gal(b1-4)GlcNAc(b1-3)]GalNAc
Method in brief: as §1

[25] = molecular target: Gal3S(b1-3)GalNAc
Method in brief: as §1

[26] = molecular target: Gal3S(b1-4)[Fuc(a1-3)]GlcNAc6S
Method in brief: as §1

[27] = molecular target: GalNAc(b1-3)Gal
Method in brief: as §1

B1: DC-ASGPR L+GEE (Homo sapiens) (protein)
chain: MTRTYENFQYLENKVKVQGFKNGPLPLQSLLQRLRSGPCHLLLSLGLGLLLLVIICVVGFQNSKFQRDLVTLRTDFSNFTSNTVAEIQALTSQGSSLEETIASLKAEVEGFKQERQAGVSELQEHTTQKAHLGHCPHCPSVCVPVHSEMLLRVQQLVQDLKKLTCQVATLNNNGEEASTEGTCCPVNWVEHQDSCYWFSHSGMSWAEAEKYCQLKNAHLVVINSREEQNFVQKYLGSAYTWMGLSDPEGAWKWVDGTDYATGFQNWKPGQPDDWQGHGLGGGEDCAHFHPDGRWNDDVCQRPYHWVCEAGLGQTSQESH
- glycan array binding signal (z-score) [1]: -0.314
- glycan array binding signal (z-score) [2]: 0.538
- glycan array binding signal (z-score) [3]: 2.67
- glycan array binding signal (z-score) [4]: -0.492
- glycan array binding signal (z-score) [5]: 0.54
- glycan array binding signal (z-score) [6]: 3.41
- glycan array binding signal (z-score) [7]: 3.61
- glycan array binding signal (z-score) [8]: 0.243
- glycan array binding signal (z-score) [9]: 3.21
- glycan array binding signal (z-score) [10]: 0.091
- glycan array binding signal (z-score) [11]: -0.254
- glycan array binding signal (z-score) [12]: -0.371
- glycan array binding signal (z-score) [13]: -0.702
- glycan array binding signal (z-score) [14]: -0.527
- glycan array binding signal (z-score) [15]: -0.073
- glycan array binding signal (z-score) [16]: 3.3
- glycan array binding signal (z-score) [17]: -0.093
- glycan array binding signal (z-score) [18]: -0.382
- glycan array binding signal (z-score) [19]: -0.406
- glycan array binding signal (z-score) [20]: -0.323
- glycan array binding signal (z-score) [21]: 0.024
- glycan array binding signal (z-score) [22]: 2.52
- glycan array binding signal (z-score) [23]: 0.991
- glycan array binding signal (z-score) [24]: -0.432
- glycan array binding signal (z-score) [25]: 0.442
- glycan array binding signal (z-score) [26]: 0.135
- glycan array binding signal (z-score) [27]: 3.04
